G9a inh: blocks human histone lysine methyltransferase G9a; actives 8.8% (n = 350,000); Potency, µM (top dose mostly 102 µM), inactives show at the top dose activity, negative = inhibition, usual class: inhibitors; AID 504332; G9a H3K9 monomethylation, AlphaScreen, 2 h; also: % is scaled to controls: 0 for no effect and ±100 for the full control effect; nearly all actives have a fitted effect of over 75% in size
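AlphaScreen read-out: biotin-H3K9 peptide (500 nM) methylation by 20 nM enzyme with 20 uM SAM, 2 h at room temperature after 15 min compound preincubation; anti-monomethyl H3K9 antibody plus donor/acceptor beads, 10 min dark.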
Sfp PPTase inh: blocks B. subtilis Sfp PPTase activity; Biochemical Sfp PPTase activity, qHTS; AID 1490; actives 3.5% (n = 310,000); Potency, µM, for inactives: largest response in the series, negative = inhibition, actives largely listed as inhibitors;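 also: the enzyme is Sfp with the accession as filed and its product quenches rhodamine fluorescence; 0% = enzyme reaction without inhibitor and -100% = no enzyme wells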
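Fluorescence-quenching assay with 15 nM Sfp, 5 uM rhodamine-CoA and 12.5 uM BHQ-2-labelled ybbR peptide in pH 7.6 Hepes/MgCl2 buffer. Enzyme was pre-incubated with compound for 15 min at room temperature. Rate was taken from the 30-min fluorescence change (525/598 nm).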
HP1b binding inh: HP1-beta chromodomain-methylated histone interaction inhibition. P83916. AlphaScreen HP1-beta / biotin-H3K9me3 peptide binding. Potency, µM (top dose mostly 114 µM), for inactives: at the top dose activity change, negative = inhibition, usual class: inhibitors. actives 0.56% (n = 390,000). AID 540317; also: nearly all actives have a fitted effect of over 70% in size
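Compound inhibition of the preformed complex between 50 nM HP1-beta and 50 nM biotinylated H3K9me3 peptide was read by AlphaScreen. Buffer was PBS pH 7.4 with 0.01% Tween-20. Incubations ran 30 min at room temperature, with 10 ug/mL donor/acceptor beads.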
BAZ2B block: inhibitors of human BAZ2B bromodomain; Q9UIF8; AlphaScreen BAZ2B-H3K14Ac peptide displacement; Potency, µM (highest dose often 114 µM), inactives show at the highest dose activity change, negative = inhibition, hits mostly inhibitors; actives 4.4% (n = 360,000); AID 504333; also: % is scaled to controls: 0 for no effect and ±100 for the full control effect; nearly all actives have a fitted effect of over 60% in size
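AlphaScreen displacement: compounds (up to 110uM) incubated 30 min at room temperature with a preformed 50 nM BAZ2B/50 nM biotinylated H3K14Ac peptide complex in PBS pH 7.4 with Tween-20. Donor and acceptor beads at 10 ug/mL final added, 20 min light-protected before reading.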
JMJD2A Tudor: JMJD2A Tudor domain (human) inhibition | O75164 | actives 4.4% (n = 390,000) | AID 504339 | AlphaScreen JMJD2A-Tudor / H3K4me3 peptide binding | Potency, µM (highest dose often 114 µM), without a hit: at the highest dose activity change, negative = inhibition, actives largely listed as inhibitors; also: % is scaled to controls: 0 for no effect and ±100 for the full control effect; nearly all actives have a fitted effect of over 50% in size
* hit, by the source's call; u = inconclusive; x = no result given; ! = repeats disagree; [ ] = another dose, or the depositor's remark. Rows were chosen to be rich in hits. Some 12% of all compounds tested hit in one or more screens of this group. Calls follow the shape of the dose curve; as a rule, active = well fitted curve in the direction sought with a large enough effect; inconclusive = small, poorly fitted or top-dose-only effect, or another doubt; inactive = no such curve, though single readings can be large; an effect the other way counts as inactive or inconclusive. Potency is read from the fitted curve at half-maximal effect.

SMILES	G9a inh	Sfp PPTase inh	HP1b binding inh	BAZ2B block	JMJD2A Tudor
CS(=O)(=O)Nc1ccc(C(=O)N2CCCCC2)cc1	22.1%[12.7 µM]	12.5%	21.6%	10.3%	-5.5%
CC(=O)c1ccc(N2CCN(c3ncccn3)CC2)c([N+](=O)[O-])c1	-9.2%	-10.9%	-3.7%	-29.5%	-23.6%
COc1cc(NC(=O)c2ccc(-c3cccc(F)c3)o2)ccc1NC(=O)c1ccccc1Cl	x	x	21.8%	x	-20.1%
Cc1[nH][nH]c(=O)c1C(c1c(C)[nH][nH]c1=O)c1cn(C)c2ccccc12	x	44.7µM*	-19.2%	u	u
CC(=O)Oc1ccc(C(=O)Nc2cccc(-c3nnc(-c4ccco4)o3)c2)cc1	50.1µM*	-1.9%	17.3%	-29.0%	-19.7%
Cc1ccc(OCC(=O)N(Cc2ccccc2)C(C)(C)C)c([N+](=O)[O-])n1	28.1%[59 µM]	10.6%	12.8%	1.3%	-2.8%
O=C(Nc1cccc2cccnc12)c1cccc2ccccc12	8.3%[59 µM]	-6.9%	45.2%	-2.6%	-3.4%
NC(=O)c1ccc(N=Nc2c(O)c3ccccc3[nH]c2=O)cc1	u	-8.3%	x	u	x
NNc1ncnc2c1cnn2-c1ccccc1	-48.9%[12.7 µM]	u	20.5%	28.2µM*	50.1µM*
CCCOc1ccc(-c2nc(=S)[nH][nH]2)cc1	x	50.1µM*	-15.6%	-7.9%	u
CCOC(=O)c1cc(NC(=O)N(CC)CC)c(C)nc1C	-2.2%	1.1%	15.8%	8.8%	-6.6%
O=C(COc1ccc(Cl)cc1Cl)N(C1CCCCC1)C1CCS(=O)(=O)C1 (stereo not given)	-3.1%[59 µM]	x	26.1%	5.4%	-11.1%
CNCCOc1ccccc1C(C)(C)C	12.6µM*	u	-44.0%	u	3.16µM*
Cc1oc(-c2ccc(Cl)cc2)cc1-c1nn2c(-c3ccoc3C)nnc2s1	u	10µM*	-24.8%	3.9%	u
COn1c2c(c3c4nonc4ccc31)CCCC2	10µM*	-27.4%	103.3%	14.5%	34.3%
Cc1ccc2sc(N(CCCN(C)C)C(=O)c3ccc(S(=O)(=O)N4CCCCCC4)cc3)nc2c1C	50.1µM*	x	-21.1%	u	u
O=C(OCC(=O)N1CCCCC1)c1cc(S(=O)(=O)N2CCOCC2)c(Cl)cc1Cl	x	x	18.0%	x	-8.9%
O=[N+]([O-])c1ccc(N2CCOCC2)cc1O	3.8%	12.1%	44.7%	-22.1%	-22.1%
C/C=C(\C)C(=O)NCCN1C2=NC[C@H](C(C)C)N2C[C@@H]1Cc1ccc(OC)cc1	2.5%[59 µM]	-11.8%	78.6%	u	-20.7%
COc1ccc(NS(=O)(=O)c2cc(NC(=O)[C@@H](NC(N)=O)C(C)C)ccc2C)cc1	3.9%[12.7 µM]	18.0%	12.6%	0.5%	-6.1%
O=[N+]([O-])c1ccc(Cl)cc1N1CCCC1	x	9.8%	10.1%	u	-34.5%
Cc1cc(N2CCN(c3ccccc3)CC2)nc(-c2ccccc2O)n1	-44.8%	-4.3%	69.2%	13.6%	-6.9%[57.1 µM]
NC(=O)c1nsc(C(=O)N(c2cccc(F)c2)C(C(=O)NCC2CCCO2)c2cccs2)c1N (stereo not given)	23.8%[59 µM]	14.4%	52.6%	-18.3%	-11.8%
COC(=O)Cn1c(C)nc([N+](=O)[O-])c1Br	0.5%	9.7%	40.2%	-6.2%	-9.8%
Cc1cccc(NC(=O)Nc2ccc(Cl)cc2)n1	-1.8%	u	42.6%	2.9%	1.8%
SMILES	G9a inh	Sfp PPTase inh	HP1b binding inh	BAZ2B block	JMJD2A Tudor
N#Cc1cc(-c2ccccc2)oc1/N=C/c1ccccc1O	u	-7.5%	-32.1%	7.4%	79.4µM*
Cn1c(SCC(=O)c2cc(Cl)c(Cl)s2)nnc1-c1ccco1	u	17.8µM*	-5.2%	-31.8%	u
O=C(CSc1nnc(Cc2ccccc2)o1)c1ccc(F)cc1	-8.9%[12.7 µM]	4.9%	44.2%	-3.0%	14.4%
O=C1[C@@H]2Cc3c([nH]c4ccccc34)C(c3cccc([N+](=O)[O-])c3)N2C(=O)CN1C1CCN(Cc2ccccc2)CC1 (stereo not given in full)	32.2%[0.501 µM]	-2.6%	x	25.1µM*	x
CCn1c(-c2ccccc2)c[nH]c1=S	u	-22.9%	u	-38.3%	8.91µM*
COc1ccc(C(NC(=O)/C=C/c2ccco2)c2ccc(OC)c(OC)c2)cc1 (stereo not given)	17.8µM*	20µM*	-0.9%	u	-15.6%
Cc1ccccc1CN1CCc2nc(Nc3ccc4c(c3)OCCO4)ncc2C1	u	x	-11.3%	22.4µM*	35.5µM*
COC(=O)c1[nH]c(C)c(/C(O)=C2\C(=O)C(=O)N(CCN(C)C)C2c2ccccc2OC)c1C (stereo not given)	u	14.7%	17.5%	-34.0%	44.7µM*
O=C(O)CSc1cc(C(=O)c2ccccc2O)cn2c(=O)c3c4c(sc3nc12)CCCC4	u	u	70.8µM*	22.4µM*	35.5µM*
O=S(=O)(c1ccc(F)cc1)c1nc(-c2ccccc2F)oc1N1CCCCC1	u	u	-12.5%	u	-25.2%
Cc1ccc(OCCC(=O)OCC(=O)c2c(N)n(C)c(=O)n(C)c2=O)cc1	-1.7%[0.501 µM]	x	10.9%	3.7%	-5.5%
CCN1CCN(c2cc(N3CCN(C(=O)c4ccco4)CC3)c3c4c(onc24)-c2ccccc2C3=O)CC1	17.8µM*	50.1µM*	u	11.2µM*	28.2µM*
COC(=O)c1cc(NC(=O)c2cc3c(-c4ccccc4F)nn(C)c3s2)cc(C(=O)OC)c1	4.6%[59 µM]	x	13.8%	-22.0%	-16.9%
CC1CCN(CC(=O)Nc2ccc(C(=O)N3CCCCC3)cc2)CC1	28.2µM*	-12.8%	u	50.1µM*	1µM*
NC(=O)c1ccc(NC(=O)CSC2=Nc3ccccc3C3CC=NN23)cc1 (stereo not given)	12.6µM*	5.9%	30.2%	6.0%	-8.2%
S=c1[nH]ccn1-c1ccccc1Cl	15.8µM*	0.4%	31.6%	-13.3%	22.4µM*
CCOc1ccc(C(=O)Nc2nc(-c3ccc(Br)cc3)ns2)cc1	8.4%[59 µM]	x	65.7%	0.8%	-1.0%
CCOC(=O)c1sc(N)nc1C(C)C	u	44.7µM*	u	9.2%	-5.5%
Cc1ccccc1S(=O)(=O)Nc1nc2ccccc2nc1N1CCOCC1	-41.6%[12.7 µM]	13.2%	33.1%	56.2µM*	1.0%
Cc1cccc2cc(C(c3nnnn3CC3CCCO3)N3CCCC4(CCCCC4)C3)c(=O)[nH]c12 (stereo not given)	-9.5%[59 µM]	21.0%	x	5.0%	x
O=C(/C=C/Nc1cccc(C(F)(F)F)c1)C(F)(F)F	x	4.2%	18.8%	9.0%	-8.6%
COc1ccc(C)cc1S(=O)(=O)NCC(c1ccc2c(c1)OCO2)N1CCN(C)CC1 (stereo not given)	11.2µM*	x	22.0%	8.7%	-4.1%
Cc1nc(NC(=S)NC(=O)c2cccs2)sc1C(=O)N(C)C	u	50.1µM*	17.9%	-17.5%	-35.1%
